The text below walks through data of PubChem BioAssay (Tox21).

Records with an inconclusive call do not appear. Values without a mark were called inactive. The call rests on the fitted dose curve; in most records, active means well fitted activation curve with a large enough effect in the repeat runs; inconclusive means weak or mixed curves; inactive means flat fitted curve, though single readings scatter. Non-standard residues stand in square brackets, D forms with d. Residues, ends and D or L forms follow the SMILES beside them. *: point of attachment. Sta = CC(C)C[C@H](N)[C@@H](O)CC(=O)O; Isovaleryl = CC(C)CC(=O)*
On the % scale 0 is the no-effect control and ±100 the full control effect.

This experiment is described as follows: A CellTox Green Cytotoxicity Assay to monitor cytotoxicity in HEK293 cells - 40 hour (AID 1224871). Further: nearly all actives have a fitted effect of over 45% in size. Conditions: CellTox Green fluorescence; series mostly up to 76.8 µM; cytotoxicity increase: at the top concentration. From the text: National Center for Advancing Translational Sciences [NCATS]
NIH Chemical Genomics Center [NCGC]
U.S. Environmental Protection Agency [EPA]
National Institutes of Environmental Health Sciences [NIEHS]
National Toxicology Program [NTP]
Cell-based models are critical for drug discovery. Determining the natural cytotoxic effects resulting from test compounds is an essential research activity. A CellTox Green Cytotoxicity Assay to monitor cytotoxicity in real time of continues cell culture during 40 hours of the compound treatment was used to screen Tox21 10K library compounds in Hek293 cells. CellTox Green Cytotoxicity Assay is a nonlytic, homogeneous, biofluorescent method to measure cytotoxicity in cell culture after experimental manipulation. The assay system uses a proprietary asymmetric cyanine dye that is excluded from viable cells but preferentially stains the dead cell's DNA. […] Viable cells produce no appreciable increases in fluorescence. Therefore, the fluorescence signal produced by the binding interaction with dead cell DNA is proportional to cytotoxicity.
The mixture of Hek293 cell suspension and reagents were dispensed at 600cells/6 ul/well in 1536-well tissue culture treated black solid bottom plates using a Multidrop dispenser. After the assay plates were incubated at a 37 C/5% CO2 incubator for 5 hours, 23 nL of compounds dissolved in DMSO, positive and negative controls was transferred to the assay plate by a pintool work station. The plates were incubated at 37 C for 40 hours. The fluorescence intensity were measured at 0h, 8h, 16h, 24h, 32h and 40h time points using ViewLux plate reader during compound treatment.
On to `CC(C)(C)C(=O)NCCCC(=O)O`, for which the “cytotoxicity increase” value is -12% [at 35.3 µM]. On to `OCCC(F)(F)C(F)(F)C(F)(F)C(F)(F)C(F)(F)C(F)(F)F`, for which the “cytotoxicity increase” value is -2.26%. The value for `CCOC(=O)CC` was -2.37%; that for `NNC(=O)CCCCC(=O)NN` was -15.7%; that for `CC(C)c1cc(C(C)C)cc(C(C)C)c1` was -0.731%. The value for `C[C@]12C=CC(=O)C=C1[C@@H](F)C[C@@H]1[C@@H]2[C@@H](O)C[C@@]2(C)[C@H]1CC[C@]2(O)C(=O)CO` was -18.8% [at 35.3 µM]; that for `CC(=O)O[C@@H]1CC2C3CCc4cc(OC(=O)c5ccccc5)ccc4C3CCC2(C)[C@H]1OC(C)=O` (stereo not given in full) was 7.88% [at 35.3 µM]; that for `CC(C)(C)c1ccc(N)cc1` was 11.1%. On to `C=CCCCCCCCCCCCCCC`, for which the cytotoxicity increase is 0.351% [at 15.8 µM]. The result for `CCC(C)(C)C` reads 14.4%; that for `COc1cnc(NS(=O)(=O)c2ccc(N)cc2)nc1`, 20.7% [at 35.3 µM]; that for `NCC1CCC(C(=O)Oc2ccc(CCC(=O)O)cc2)CC1` (stereo not given), 0.412% [at 35.3 µM].

Take `CCCCN1C(=O)c2ccccc2C1=O`: the “cytotoxicity increase” value was -2.99%. The result for `CCCCCCCC(=O)N(C)C` reads -0.698%; that for `CCO/C=C1\N=C(c2ccccc2)OC1=O`, -9.42%.

As for `COC(=O)c1ccccc1Cl`, the “cytotoxicity increase” value is -1.46%. Consider `CN(C)CCc1c[nH]c2ccc(CS(=O)(=O)N3CCCC3)cc12`, for which the “cytotoxicity increase” value was -12.5% [at 35.3 µM]. With `C=COCCCCO`, the “cytotoxicity increase” value is -13%.

As to `O=C(O)P(=O)(O)O`, the “cytotoxicity increase” value is 1.62% [at 35.3 µM].

Turning to `CC(C)(C)C(=O)CCc1ccc(Cl)cc1`, the “cytotoxicity increase” value was 14%. The result for `COc1ccc(Cl)cc1C` reads -6.54%; that for `CC(C)=CCC/C(C)=C\C#N`, -14.7%. The result for `CC12CCCC=C1C(=O)OC2=O` (stereo not given) reads 5.51%; that for `CC(C)(O)c1ccc(C(C)(C)O)cc1`, 16.4%; that for `O=C1c2ccccc2C(=O)N1CO`, -3%.

As for `CSC(=O)c1cccc2nnsc12`, the “cytotoxicity increase” value is -12.9%. Regarding `CC(C)CC(=O)N[C@H](C(=O)N[C@H](C(=O)N[C@@H](CC(C)C)[C@@H](O)CC(=O)N[C@@H](C)C(=O)N[C@@H](CC(C)C)[C@@H](O)CC(=O)O)C(C)C)C(C)C` (Isovaleryl-VV[Sta]A[Sta]-OH), the “cytotoxicity increase” value is -2.14% [at 35.3 µM]. The value for `CC(=O)Nc1ccc(S(=O)(=O)Nc2cc(C)on2)cc1` was 6.91% [at 35.3 µM]; that for `Clc1ccc2c(c1)Nc1ccccc1S2` was -1.95% [at 35.3 µM]. The value for `CCCCNCC` was -0.418%.

In the case of `CCCCCCCCCCCCCCCC(=O)OC`, the cytotoxicity increase is -6.02% [at 15.8 µM]. Regarding `O=S(=O)(O)c1cc(I)c(O)c2ncccc12`, the “cytotoxicity increase” value was -1.97% [at 35.3 µM]. The value for `Nc1nc(Cl)cc(Cl)n1` was 2.53%.

For the compound `O=C1Nc2ccccc2C1=O`, the “cytotoxicity increase” value was 16.1%. The result for `CCOc1ccccc1OCCN[C@H](C)Cc1ccc(OC)c(S(N)(=O)=O)c1` reads -17.8% [at 35.3 µM]. The result for `CC(CC(=O)Cl)CC(C)(C)C` (stereo not given) reads 5.3%; that for `CCNC(=O)C(C)OC(=O)Nc1ccccc1` (stereo not given), 7.34%; that for `C=C(C)C(=O)OCCOC1CC2CC1C1C=CCC21` (stereo not given), -1.68%. The result for `COC(=O)/C=C(\C)CCC=C(C)C` reads -3.28%. In the case of `COc1cc2nc(N3CCN(C(=O)C4CCCO4)CC3)nc(N)c2cc1OC` (stereo not given), the “cytotoxicity increase” value was -13.5% [at 35.3 µM].
